Test results as given in PubChem BioAssay AID2284353 (EPA ToxCast).
Inconclusive results are not listed. Active and inactive are the calls of the source. The calls were made as follows: active = hit-call score of the fitted dose curve at least 0.9, where 1 is the maximum; inconclusive = response in the unintended direction; inactive = score below 0.9.

These molecules were tested on Japanese medaka Peroxisome Proliferator-activated Receptor gamma (PPARg), gene 100304459 (assay: ATG_jmPPARg_EcoTox2: Attagene TRANS-FACTORIAL EcoTox-2 HepG2 Assay for Japanese medaka Peroxisome Proliferator-activated Receptor gamma (PPARg)).
Description: ATG_EcoTox2 is a cell-based, multiplexed assay created by modifying the existing Attagene TRANS-FACTORIAL system to include a panel of nuclear receptors from some or all the following species: human (Homo sapiens), african clawed frog (Xenopus laevis), rainbow trout (Oncorhynchus mykiss), japanese medaka (Oryzias latipes), and zebrafish (Danio rerio). The ECOTOX2-FACTORIAL format uses HepG2, a human liver cell line, with measurements taken at 24 hours after chemical dosing in a 24-well plate. ATG_jmPPARg_EcoTox2 is one of 29 assay components calculated in the ATG_EcoTox2 assay. It is designed to make measurements of mRNA induction, a form of inducible reporter, as detected with fluorescence intensity signals by Reverse transcription polymerase chain reaction (RT-PCR) and Capillary electrophoresis technology.The assay endpoint ATG_jmPPARg_EcoTox2 was analyzed in the positive analysis fitting direction relative to DMSO as the negative control and baseline of activity. Using a type of inducible reporter, measures of mRNA for gain-of-signal activity can be used to understand the reporter gene at the transcription factor-level as they relate to the gene PPARg. Furthermore, this assay endpoint can be referred to as a primary readout, because this assay has produced multiple assay endpoints where this one serves a reporter gene function. To generalize the intended target to other relatable targets, this assay endpoint is annotated to the nuclear receptor intended target family, where the subfamily is non-steroidal.
Human liver HepG2 cells are transiently transfected with multiple reporter transcription units (MRTUs) in 6-well plates using FuGene 6 reagent (Roche; 3 ml FuGene/1 mg DNA). The MRTU constructs are regulated by a cis-regulating element (promoter). Each RTU expresses a GAL4-UAS that regulates the transcription of a nearby target reporter gene sequence. A major difference between the CIS and TRANS system is that in CIS activities of endogenous TFs are measured, whereas the TRANS assay evaluates changes in activities of exogenous, chimeric NR-Gal4 proteins. […] At the end of 24 hour incubation, total RNA was isolated using TriZol reagent (Invitrogen). The isolated RNA is then reverse-transcribed using oligo(dT) primer and Mo-MLV reverse transcriptase (Invitrogen) with DNAse I (Ambion) treatment for 30 min. The one-tenth of the produced cDNA was amplified by PCR using Taq DNA polymerase (Invitrogen) and two reporter sequence-specific primers. The PCR products were fluorescently labeled by primer extension with 6-arboxyfluorescein (6-FAM) 5'-labeled reporter sequence-specific primer (2 min at 95 C, 20 s at 68 C and 10 min at 72 C) and these products were digested with 5U of HpaI (New England Biolabs) for 2h at 37 C. The fragments were purified using Qiaquick PCR columns (Qiagen), analyzed on an ABI 3130xL genetic analyzer (Applied Biosystems) with peak positions identified by using a set of X-rhodamine (ROX)-labeled MapMarker1000 molecular weight standards (BioVentures). The raw capillary electrophoresis data was processed using Attagraph software (Attagene).

Row | SMILES | outcome | AC50
1 | Cc1c(C)c2c(c(C)c1O)CCC(C)(COc1ccc(CC3SC(=O)NC3=O)cc1)O2 (stereo not drawn) | inactive | –
2 | Cc1nc(-c2ccc(C(F)(F)F)cc2)sc1C(=O)NCc1ccc(OC(C)(C)C(=O)O)cc1 | – | 20.9 µM (active)
3 | C=C(c1ccc(C(=O)O)cc1)c1cc2c(cc1C)C(C)(C)CCC2(C)C | – | 5.55 µM (active)
4 | Cc1ccc(C)c(OCCCC(C)(C)C(=O)O)c1 | inactive | –
5 | CN(CCOc1ccc(CC2SC(=O)NC2=O)cc1)c1ccccn1 (stereo not drawn) | inactive | –
6 | CC(C)OC(=O)C(C)(C)Oc1ccc(C(=O)c2ccc(Cl)cc2)cc1 | inactive | –
7 | C[C@]12C=CC(=O)C=C1CC[C@@H]1[C@@H]2C(=O)C[C@@]2(C)[C@H]1CC[C@]2(O)C(=O)CO | inactive | –
8 | CC(c1cc2ccccc2s1)N(O)C(N)=O (stereo not drawn) | inactive | –
